Compound activity as filed in PubChem.
In the library only some 1.9% were active in any assay of this set; here they are far more common.
Autophagy mod: modulators of autophagy; MEF GFP-LC3 puncta imaging; test concentration mostly 10 µM; calls only at 10 µM (by protocol); 0.98% of 190,000 active;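 active = percentage of spot-positive cells more than 3 SD above its plate mean, without a fluorescence outlier flag or 80% toxicity; inconclusive = no clear call, values can overlap the other calls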
Insulin prom inh: TRM-6 insulin promoter activity inhibition | inhibition, % at 2 µM | TRM-6 cells (human fetal islet line), insulin promoter-eGFP reporter, imaging; reporter expression induced with tamoxifen | 0.9% of 130,000 active;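 active = inhibition above the mean plus 3 SD, with well images judged a real hit on visual review, cut at about 60% in these data, passing the limit was not always enough; inconclusive = inhibition over the cutoff but images rejected on review; inactive = inhibition not above the cutoff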
HMGR II inh: blocks class II HMG-CoA reductase of Enterococcus faecalis; inhibition, % at 10 µM; AID 1066; purified E. faecalis HMGR, NADPH absorbance 340 nm kinetic; 0.41% of 190,000 active;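 active = inhibition above a set limit, the median over all tested compounds plus 3 SD, cut at about 9.5% in these data; inconclusive = no clear call, values can overlap the other calls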;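 also: enzyme runs in reverse so mevalonate oxidation gives rising NADPH absorbance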
Ins promoter up: MIN6 insulin promoter up-regulation. MIN6 insulin promoter-GFP reporter, high-content imaging; hits give high values. z-score at 5 µM. 0.3% of 190,000 active. AID 1625;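 active = z-score above 3 at 5 µM with at least 500 cells counted in the well; inconclusive = wells under 500 cells, flagged as cytotoxic or low count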
Of the large screens only hits and unclear results are named; the others gave an inactive call.

CN(C)c1nc(Cl)nc(NCCOc2ccccc2)n1	Insulin prom inh 66
O=C(/C=C/c1ccc2c(c1)OCO2)Nc1ccc(Cl)cn1	Insulin prom inh 72.7
Cc1cccc2cc3c(N)c(C(=O)Nc4ccc(N5CCOCC5)cc4)sc3nc12	none
Cc1cccc(NC(=O)c2cnn3ccccc23)c1C	none (no result: Autophagy mod, Insulin prom inh, HMGR II inh)
S=C(NCC1CCCO1)N1CCN(Cc2ccccc2)CC1 (configuration not stated)	none (no result: Insulin prom inh)
COc1ccccc1N(C(=O)c1ccncc1)c1nc(-c2ccc([N+](=O)[O-])cc2)cs1	none
O=C(CC1Sc2ncnn2C1=O)Nc1ccccc1 (configuration not stated)	none (no result: Ins promoter up)
CC1CCCCN1S(=O)(=O)c1ccc(C(=O)Nc2sccc2C(N)=O)cc1 (configuration not stated)	Autophagy mod active (no result: Insulin prom inh)
O=[N+]([O-])c1ccc(Cl)cc1Sc1nc2ccccc2o1	Autophagy mod active (no result: Ins promoter up)
O=C(Nc1nnc(C2CC2)s1)c1ccc(Cl)c(S(=O)(=O)N2CCc3ccccc3C2)c1	Insulin prom inh 60
O=[N+]([O-])c1ccc2c(OCc3nnc(-c4ccccc4Br)o3)ncnc2c1	none (no result: Autophagy mod, Insulin prom inh, HMGR II inh)
CCc1nnc(NC(=O)CSc2nnc(COc3cccc(C)c3)o2)s1	Insulin prom inh 75
CCOC(=O)CSc1nc2cccnc2n1C	none (no result: Insulin prom inh)
CCCCn1c(O)c(/C=C/C=C/C=Nc2ccccc2)sc1=S	Ins promoter up 4.72
Cc1nnc(SCC(=O)c2ccc(Br)cc2)s1	Insulin prom inh 79
Clc1ccc(CN2CCC(Cc3ccccc3)CC2)cc1	none (no result: Insulin prom inh)
Cc1ccc(-c2nc3ncccn3c2Nc2ccc3c(c2)OCCO3)cc1	none
NNC(=O)Cn1nc2n(c1=O)-c1ccccc1SC2	none (no result: Autophagy mod, Insulin prom inh, HMGR II inh)
Cc1ccc(NC(=O)c2cc(N3C(=O)CCC3=O)ccc2N2CCCCC2)cc1	none
CN(C)C(=O)C(=O)c1cccn1-c1cccc(Cl)c1C#N	none (no result: Insulin prom inh)
Cc1cccc(-n2c(=O)[nH]c3c(C(N)=O)nc(CC(C)C)nc32)c1	Insulin prom inh 82
CCn1nc(C)c(/C=N/NC(=O)c2ccoc2C)c1C	none
COCCNC(=O)/C(C#N)=C/C(C)=C/c1ccccc1	none
COc1cc(CC(=O)OCC(=O)Nc2sccc2C(N)=O)cc(OC)c1OC	Insulin prom inh 91
Clc1cccc(CN2CCC(Cc3ccccc3)CC2)c1	HMGR II inh 14 (no result: Insulin prom inh)
CCCCCC(=O)NC(=S)Nc1cccc(-c2nc3ncccc3o2)c1	none (no result: Autophagy mod, Insulin prom inh, HMGR II inh)
COc1ccc(-c2c3c(=O)n(C)c(=O)n(C)c3cn2Cc2cccnc2)cc1	Insulin prom inh 73
COc1ccc2c(c1)-c1nc(/N=C/c3ccc(O)cc3)sc1CC2	Insulin prom inh 77 (no result: Ins promoter up)
CC(C)c1nc2sc3c(NCc4ccccc4)ncnc3c2c2c1COC(C)(C)C2	Autophagy mod active
CC1=Nn2c(nnc2-c2ccccc2Cl)SC1	Insulin prom inh 88
CCOC(=O)c1ccc(Oc2ccc(C(F)(F)F)cn2)cc1	none (no result: Insulin prom inh)
CC(NCCC(c1ccccc1)c1ccccc1)c1ccccc1 (configuration not stated)	Autophagy mod active, HMGR II inh 18.9 (no result: Ins promoter up)
Cc1nnc(SCc2cccs2)[nH]c1=O	none
CCCNC(=O)CN1C(=O)NC(CCc2ccccc2)C1=O (configuration not stated)	Insulin prom inh inconclusive, HMGR II inh 12
CC(C)(C)c1nc(SCC(=O)c2ccccc2)c2ccccc2n1	Autophagy mod active (no result: Insulin prom inh)
CC(C)CC(=O)NC(=S)Nc1ccc(S(=O)(=O)Nc2nccs2)cc1	Autophagy mod active
CCCOc1ccc(C2C(C(=O)OC)=CN(CCOC)C=C2C(=O)OC)cc1	none
c1ccc(-c2nnsc2-c2nc3ccccc3[nH]2)cc1	HMGR II inh 12 (no result: Insulin prom inh)
Cc1ccc(S(=O)(=O)NNC2CC(=O)N(c3ccc(Br)cc3)C2=O)cc1 (configuration not stated)	Autophagy mod active (no result: Insulin prom inh)
COc1ccc(-n2c(Cc3cccn3C)nnc2SCC(=O)Nc2ccccc2C)cc1	none (no result: Insulin prom inh)
Cc1cc(N/C=C/C(=O)c2ccc(Br)cc2)no1	none (no result: Ins promoter up)
CC(=O)Nc1ccc(S(=O)(=O)N2c3ccccc3C(C)=CC2(C)C)cc1	Autophagy mod active (no result: Insulin prom inh)
Cc1ccc(SCC(=O)Nc2ccc(S(=O)(=O)Nc3nccs3)cc2)cc1	Autophagy mod active (no result: Insulin prom inh)
O=C(Nc1cc(Cl)ccn1)C1(c2ccccc2)CC1(Cl)Cl (configuration not stated)	none (no result: Autophagy mod, Insulin prom inh, HMGR II inh)
COc1ccc(-c2nc3ncccn3c2Nc2ccc3c(c2)OCCO3)cc1	Insulin prom inh 69
OCC1(Cc2ccccc2)CCCN(Cc2ccn[nH]2)C1 (configuration not stated)	none
O=C1COc2ccc(S(=O)(=O)Nc3ccc4c(c3)OCO4)cc2N1	none (no result: Insulin prom inh)
